The record followed here is PubChem BioAssay (Tox21).

Unmarked numbers belong to inactive results. Inconclusive results are not listed. Activity calls are given as the source filed them. Unless noted, calls follow the shape of the dose curve; as a rule, active = well fitted curve in the direction sought with a large enough effect in the repeat runs; inconclusive = weak or mixed curves; inactive = no such curve, though single readings can be large; an effect the other way counts as inactive or inconclusive.

Assay [1] in a line: A CellTox Green Cytotoxicity Assay to monitor cytotoxicity in HEK293 cells - 8 hour (AID 1224884). Also: nearly all actives have a fitted effect of over 35% in size. The gist of the method:
(§1)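 Seeding of HEK293 cells together with cytotoxicity dye preceded a 5 h incubation at 37 C/5% CO2. Test compounds in DMSO were then added and fluorescence monitored across 40 h.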

The nature of assay [2]: qHTS RealTime-Glo MT Cell Viability Assay in HepG2 cells - 16 hour (AID 1224885). Also: nearly all actives have a fitted effect of over 50% in size. Also: potency is read from the fitted curve at half-maximal effect. The gist of the method: (§2)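 HepG2 suspension premixed with RealTime-Glo reagents is plated at 600 cells per well and left 5 h at 37 C/5% CO2. Compounds in DMSO then go in, and bioluminescence reflecting viable cell number is recorded over 40 h.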
For orientation: qHTS replaces the single test concentration by a dilution series.

Assay [3] is described as follows: qHTS RealTime-Glo MT Cell Viability Assay in HEK293 cells - 24 hour (AID 1224886). Also: nearly all actives have a fitted effect of over 50% in size. Also: potency is read from the fitted curve at half-maximal effect. Summed up:
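Reads taken at 0, 8, 16, 24, 32 and 40 h from the same wells. HEK293 cells (600/well) carried RealTime-Glo reagents from seeding, with compound added after a 5 h settle at 37 C.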

Assay [4] can be described thus: qHTS RealTime-Glo MT Cell Viability Assay in HEK293 cells - 8 hour (AID 1224887). Also: nearly all actives have a fitted effect of over 50% in size. Also: potency is read from the fitted curve at half-maximal effect. The gist of the method:
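Tox21 screen in HEK293 using RealTime-Glo MT chemistry, with cells and reagent co-dispensed. Luminescence proportional to viable cell number was captured at intervals during 40 h compound exposure at 37 C.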

The nature of assay [5]: A CellTox Green Cytotoxicity Assay to monitor cytotoxicity in HEK293 cells - 16 hour (AID 1224888). Also: nearly all actives have a fitted effect of over 35% in size. Summed up:
as §1

Assay [6] is described as follows: qHTS RealTime-Glo MT Cell Viability Assay in HepG2 cells - 0 hour (AID 1224889). Also: nearly all actives have a fitted effect of over 50% in size. The gist of the method: as §2
A short description of assay [7]: A CellTox Green Cytotoxicity Assay to monitor cytotoxicity in HepG2 cells - 8 hour (AID 1224890). Also: nearly all actives have a fitted effect of over 45% in size. Also: potency is read from the fitted curve at half-maximal effect. The gist of the method:
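Nonlytic assay: viable cells exclude the dye, so fluorescence scales with cell death. HepG2 at 600 cells/well, compounds added after 5 h, signal read across 40 h.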

Assay [8] in a line: qHTS assay to identify small molecule antagonists of the androgen receptor (AR) signaling pathway using the MDA cell line in the presence of 0.5 nM R1881 - cell viability counter screen (AID 1259242). Also: nearly all actives have a fitted effect of over 45% in size. Also: potency is read from the fitted curve at half-maximal effect. Summed up: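 R1881 at 0.5 nM final stimulated MDA-kb2 cells during 16 hr compound treatment at 37C. Cytotoxicity read: CellTiter-Fluor fluorescence after 30 min.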
Assay [9] in a line: qHTS assay to identify small molecule HDAC inhibitors (AID 1259364).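 Also: wild-type HCT-116 cells with endogenous class I/II HDAC activity; top concentration of the series differs between compounds; nearly all actives have a fitted effect of over 45% in size.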 Summed up:
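Relative class I and II HDAC activity is taken from the luminogenic signal in HCT-116 cells, with compound exposure 2 hr and reagent development 30 min at room temperature.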

A short description of assay [10]: qHTS assay to identify small molecule HDAC inhibitors - cell viability counter screen (AID 1259365). The gist of the method: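 HCT-116 (wild type), 1,500 cells/well, overnight 37C/5% CO2; compound in DMSO 2hr; CellTiter-Glo 30min RT; luminescence read.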
The nature of assay [11]: qHTS assay to identify small molecule antagonists of the sonic hedgehog signaling (Shh) pathway - cell viability counter screen (AID 1259367). Also: nearly all actives have a fitted effect of over 55% in size. Also: potency is read from the fitted curve at half-maximal effect. Summed up: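 NIH/3T3-derived Gli1-Luc reporter cells (2,000 per well) rested 4 hr at 37 C, then received DMSO compounds plus conditioned medium. After 23 hr of treatment, CellTiter-Fluor was added for 1 hr at 37C and fluorescence read.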

Assay [12] is described as follows: qHTS assay to identify small molecule agonists of the sonic hedgehog signaling (Shh) pathway (AID 1259368; calls by dose curve;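 also: NIH/3T3-derived 3T3Gli1-Luc cells carrying a stable Gli1-driven firefly luciferase reporter; series mostly up to about 92 µM; nearly all actives have a fitted effect of over 15% in size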). The gist of the method:
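Mouse fibroblast (NIH/3T3) reporter cells with stably integrated Gli1-Luc were treated 24 hr with compound; firefly luciferase luminescence served as the read-out.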

Assay [13] is described as follows: qHTS assay to identify small molecule antagonists of the sonic hedgehog signaling (Shh) pathway (AID 1259369; calls by dose curve; also: nearly all actives have a fitted effect of over 45% in size; also: potency is read from the fitted curve at half-maximal effect). Summed up: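 Conditioned medium drives Shh signalling in 3T3Gli1-Luc cells; compounds in DMSO co-applied, 24hr at 37 C, then luciferase luminescence.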
The target of assay [14] is Estrogen receptor beta (Homo sapiens) (UniProt Q92731). Kind of assay: qHTS assay to identify small molecule agonists of the estrogen receptor beta (ER-beta) signaling pathway (AID 1259377; active = well fitted activation curve with a large enough effect in the signal ratio in the repeat runs, not every such curve was filed as active; the % refers to the signal ratio). The gist of the method:
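Beta-lactamase reporter readout: fluorescence of LiveBLAzer B/G FRET substrate after 2 h at room temperature, following 16 h compound treatment of ER-beta-UAS-bla HEK293T cells at 37C in 2% charcoal-stripped FBS medium.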

Assay [15] is described as follows: qHTS assay to identify small molecule antagonists of the estrogen receptor alpha (ER-alpha) signaling pathway using the BG1 cell line in the presence of 0.1 nM 17-beta-estradiol - cell viability counter screen (AID 1259241). Also: nearly all actives have a fitted effect of over 40% in size. Also: potency is read from the fitted curve at half-maximal effect. Summed up:
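Live-cell protease activity (CellTiter-Fluor fluorescence, 30 min) was read in the same wells after VM7Luc4E2 cells had been exposed to compounds with 0.1 nM 17beta-estradiol for 22 hr at 37C.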

Assay [16] has as its target Androgen receptor (Homo sapiens) (UniProt P10275). Kind of assay: qHTS assay to identify small molecule antagonists of the androgen receptor (AR) signaling pathway using the MDA cell line in the presence of 0.5 nM R1881 (AID 1259243). Also: nearly all actives have a fitted effect of over 50% in size. Also: potency is read from the fitted curve at half-maximal effect. The gist of the method: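 We exposed MDA-kb2 cells to compounds under 0.5 nM R1881 stimulation for 16 hr at 37C and quantified MMTV-driven luciferase by luminescence.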

Assay [17] has as its target Estrogen receptor (Homo sapiens) (UniProt P03372). Kind of assay: qHTS assay to identify small molecule antagonists of the estrogen receptor alpha (ER-alpha) signaling pathway using the BG1 cell line in the presence of 0.1 nM 17-beta-estradiol (AID 1259244). Also: nearly all actives have a fitted effect of over 50% in size. Also: potency is read from the fitted curve at half-maximal effect. Summed up:
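VM7Luc4E2; 4xERE-luciferase; 0.1 nM E2 final; 22 h co-incubation, 37C; ONE-Glo luminescence after 30 min at room temperature.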

Assay [18] in a line: qHTS assay to identify small molecule agonists of the sonic hedgehog signaling (Shh) pathway - cell viability counter screen (AID 1259366). Also: nearly all actives have a fitted effect of over 50% in size. Also: potency is read from the fitted curve at half-maximal effect. The gist of the method:
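CellTiter-Fluor fluorescence read-out, 1 hr at 37C, added after 23hr compound exposure. Cells: 3T3 Gli1-Luc, an NIH/3T3 clone with stably integrated Gli1-Luc reporter, plated 4hr before compound.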

The target in assay [19] is Estrogen receptor beta (Homo sapiens) (UniProt Q92731). In words: qHTS assay to identify small molecule antagonists of the estrogen receptor beta (ER-beta) signaling pathway (AID 1259378; active = well fitted inhibition curve with a large enough effect in the signal ratio in the repeat runs, not every such curve was filed as active; the % refers to the signal ratio; also: potency is read from the fitted curve at half-maximal effect). The gist of the method: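 ER-beta-UAS-bla HEK293T (GripTite) cells in 2% charcoal-stripped FBS medium were preincubated 6 hr at 37C, dosed with compound, then stimulated with 1 nM E2 (final) for 16 hr; beta-lactamase reporter read by B/G FRET fluorescence after 2 hr substrate loading.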
Sequence of Estrogen receptor beta (Homo sapiens) (Q92731 whole entry, looked up): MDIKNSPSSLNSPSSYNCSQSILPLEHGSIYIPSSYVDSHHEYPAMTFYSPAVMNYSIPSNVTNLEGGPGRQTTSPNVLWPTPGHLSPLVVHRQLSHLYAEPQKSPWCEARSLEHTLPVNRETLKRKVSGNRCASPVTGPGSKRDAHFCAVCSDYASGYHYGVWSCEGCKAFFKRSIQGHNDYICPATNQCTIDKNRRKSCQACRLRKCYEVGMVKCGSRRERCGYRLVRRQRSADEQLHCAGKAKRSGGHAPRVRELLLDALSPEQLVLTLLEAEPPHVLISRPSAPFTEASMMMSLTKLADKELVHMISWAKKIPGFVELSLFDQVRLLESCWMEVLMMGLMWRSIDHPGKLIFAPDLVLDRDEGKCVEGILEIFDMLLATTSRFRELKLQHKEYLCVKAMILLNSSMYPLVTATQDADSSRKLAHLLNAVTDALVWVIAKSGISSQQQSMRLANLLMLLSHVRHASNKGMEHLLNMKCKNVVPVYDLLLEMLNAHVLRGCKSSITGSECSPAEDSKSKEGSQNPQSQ

The nature of assay [20]: qHTS assay to identify small molecule phospholipidosis (PLD) inducers (AID 1259344; active = well fitted curve in the direction sought with a large enough effect; an effect the other way counts as inactive or inconclusive). The gist of the method:
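HepG2 cells on collagen I, attached 4 h at 37 C, were co-treated with compound and LipidTOX Red dye for 24 h at 37 C, then fixed with paraformaldehyde plus Hoechst 33342 and imaged by high-content microscopy for phospholipid accumulation.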

Sequence of Estrogen receptor (Homo sapiens) (P03372 whole entry, looked up): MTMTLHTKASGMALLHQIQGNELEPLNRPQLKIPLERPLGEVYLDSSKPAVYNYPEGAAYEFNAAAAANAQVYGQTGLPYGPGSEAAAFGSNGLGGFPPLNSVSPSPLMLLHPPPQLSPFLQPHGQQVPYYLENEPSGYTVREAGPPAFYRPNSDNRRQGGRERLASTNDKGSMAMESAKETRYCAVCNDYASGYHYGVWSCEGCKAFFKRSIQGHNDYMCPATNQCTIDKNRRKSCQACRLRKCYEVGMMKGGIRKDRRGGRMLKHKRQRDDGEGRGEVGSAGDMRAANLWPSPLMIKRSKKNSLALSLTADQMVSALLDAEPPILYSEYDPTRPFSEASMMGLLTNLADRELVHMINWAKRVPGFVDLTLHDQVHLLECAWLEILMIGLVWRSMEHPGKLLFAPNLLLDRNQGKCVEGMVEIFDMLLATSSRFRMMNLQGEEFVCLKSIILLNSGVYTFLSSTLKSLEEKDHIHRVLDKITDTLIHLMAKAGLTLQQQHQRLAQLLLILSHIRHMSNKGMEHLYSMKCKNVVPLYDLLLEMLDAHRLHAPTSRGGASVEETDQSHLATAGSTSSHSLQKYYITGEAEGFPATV
Sequence of Androgen receptor (Homo sapiens) (P10275 whole entry, looked up): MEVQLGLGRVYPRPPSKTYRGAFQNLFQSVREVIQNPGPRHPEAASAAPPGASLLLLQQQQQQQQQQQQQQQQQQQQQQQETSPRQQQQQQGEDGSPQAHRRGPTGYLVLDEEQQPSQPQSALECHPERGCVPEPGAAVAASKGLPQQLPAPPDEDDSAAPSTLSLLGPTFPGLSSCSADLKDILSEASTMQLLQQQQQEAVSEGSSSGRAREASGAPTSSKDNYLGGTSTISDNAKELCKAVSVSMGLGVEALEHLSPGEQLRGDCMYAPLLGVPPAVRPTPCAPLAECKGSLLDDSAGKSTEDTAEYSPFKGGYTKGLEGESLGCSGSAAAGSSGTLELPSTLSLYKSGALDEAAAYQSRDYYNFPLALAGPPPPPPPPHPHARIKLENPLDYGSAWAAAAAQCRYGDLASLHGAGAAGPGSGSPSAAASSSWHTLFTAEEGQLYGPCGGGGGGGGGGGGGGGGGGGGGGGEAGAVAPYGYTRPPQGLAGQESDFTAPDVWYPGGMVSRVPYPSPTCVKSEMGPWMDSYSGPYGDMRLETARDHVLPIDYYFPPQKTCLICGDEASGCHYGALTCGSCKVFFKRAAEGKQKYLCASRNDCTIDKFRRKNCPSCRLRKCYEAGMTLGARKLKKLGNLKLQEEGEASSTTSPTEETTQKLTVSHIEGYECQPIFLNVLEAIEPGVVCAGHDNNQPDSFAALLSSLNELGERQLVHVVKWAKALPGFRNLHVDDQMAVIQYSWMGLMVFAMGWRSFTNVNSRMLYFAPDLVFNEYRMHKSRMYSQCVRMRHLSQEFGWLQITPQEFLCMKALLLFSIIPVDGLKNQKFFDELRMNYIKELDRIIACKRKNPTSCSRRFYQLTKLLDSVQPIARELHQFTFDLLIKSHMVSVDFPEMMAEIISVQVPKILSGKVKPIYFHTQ

Regarding `CCSCC`, the Potency result in [1], in assay [2], in [3], in assay [4], in assay [5] and in [6] was “inactive” throughout. The Potency result in [7], in [8], in assay [9], in [10] and in assay [12] was “inactive” throughout. Also, the results for the Potency in assay [11] and in [13] were 57.6 µM (active) and 18.2 µM (active), respectively. The compound was classed as inactive in assay [14].

Regarding `O=C1C=CC(=O)N1c1cccc(N2C(=O)C=CC2=O)c1`, the Potency result in assay [1], in [6], in assay [9] and in assay [12] was “inactive” throughout. In addition, the Potency is 15.5 µM (active) in assay [2]; 11 µM (active) in assay [3]; 19.5 µM (active) in assay [4]; 17.4 µM (active) in [7]; 68.6 µM (active) in assay [15]; 61.1 µM (active) in assay [8]. Also, the Potency in [16] was 61.1 µM (active); in assay [17], 61.1 µM (active); in assay [18], 8.63 µM (active); in assay [11], 7.7 µM (active); in assay [13] it was 1.72 µM (active); in assay [19], 61.1 µM (active). Also, the call in assay [14] was inactive.

With `CCc1cccc(CC)c1`, the Potency result in assay [1], in assay [2], in assay [3], in [4], in [5] and in [6] was “inactive” in each case. In addition, the Potency result in [7], in [8], in assay [16], in [17], in assay [9] and in [10] was “inactive” throughout. For the same compound, the Potency entry in assay [18], in [11], in assay [12], in assay [13] and in assay [19] was “inactive” throughout. Also, the compound was called inactive in assay [14].

Take `Brc1cc(Br)cc(Br)c1`: the Potency entry in assay [1], in [2], in assay [3], in assay [4], in assay [5] and in assay [6] was “inactive” each time. Moreover, the Potency result in [7], in [8], in assay [16], in [17], in assay [9] and in assay [10] was “inactive” in each case. For the same compound, the Potency result in [18], in assay [11] and in [12] was “inactive” throughout.

Take `C=CC(C)(C)O`: the Potency entry in [1], in assay [2], in assay [3], in assay [4], in [6] and in assay [7] was “inactive” in each case. Further, the Potency entry in assay [15], in assay [8], in assay [16], in [17], in assay [9] and in assay [10] was “inactive” each time. Also, the Potency entry in [18], in [11], in assay [12], in [13] and in assay [19] was “inactive” in each case. Also, the outcome in [14] was inactive.

Consider `CN1CC[C@H](c2c(O)cc(O)c3c(=O)cc(-c4ccccc4Cl)oc23)[C@H](O)C1`, for which the Potency entry in assay [1], in assay [2], in assay [4], in assay [5], in assay [6] and in [7] was “inactive” in each case. Also, the Potency entry in assay [8], in [20], in assay [9], in [10] and in assay [12] was “inactive” in each case. For the same compound, the Potency in assay [3] was 0.151 µM (active); in assay [16], 0.0944 µM (active); in assay [18], 0.376 µM (active); in assay [11], 0.298 µM (active). For the same compound, the compound was classed as inactive in assay [14].

Regarding `[Cl][Eu]([Cl])[Cl]`, the Potency result in assay [1], in [2], in assay [3], in assay [4], in assay [5] and in [6] was “inactive” in each case. Moreover, the Potency result in assay [7], in [8], in [17], in assay [9], in assay [10] and in assay [12] was “inactive” each time.
